Test results from PubChem BioAssay (NCATS).
Records with an inconclusive call do not appear. Active and inactive are the calls of the source. The call rests on the fitted dose curve; in most records, active means well fitted inhibition curve with a large enough effect; inconclusive means small, poorly fitted or top-dose-only effect, or effect the other way; inactive means flat fitted curve, though single readings scatter.

Target: D(1A) dopamine receptor (Homo sapiens) (UniProt P21728)
Assay: HTS Assay for Allosteric Agonists of the Human D1 Dopamine Receptor: Primary Screen for Antagonists (AID 488983); further: nearly all actives have a fitted effect of over 65% in size
Settings: D1 receptor cell assay, antagonist mode, qHTS titration; series mostly up to 41.8 µM; activity change, negative = inhibition: at the top concentration
From the text: Dopamine receptors (DARs) are involved in the etiology and/or therapy of a number of neuropsychiatric and endocrine disorders. For instance, all receptor-based antiparkinsonian drugs work via stimulating the […] DAR subtype whereas all FDA-approved antipsychotic agents are antagonists of this receptor. […] There are three different types of allosteric modulators that we are seeking, two of which will stimulate or augment receptor signaling, allosteric agonists and potentiators, while the third, allosteric antagonists, will attenuate receptor signaling. The present primary screening assay measures compound agonism by tracking calcium flux in a […], inducible Hek293 Trex D1 cell line.
Freshly passaged cells are plated in 1536 well black, clear bottom plates at a density of 4000 cells/well in 3 ul of complete media containing 1x tetracycline inducer. After an overnight incubation at 30 C in 5% CO2, cells are loaded with 2 ul of the no wash Calcium Assay Kit (ABD Bioquest) and incubated at room temperature for 30 to 90 minutes. A 10 cycle (1 second/cycle) baseline measurement is taken and then the FDSS online 1536 pintool delivers 23 nl of compound library (as well as dopamine controls) to the plate. The plate is measured for kinetically at 1 cycle/sec for 180 seconds and is considered to be the agonist portion of the assay (eg, compounds which activate a positive calcium response during this portion are flagged as potential agonists). Following the 180 second read, 1 ul of an EC80 of dopamine is delivered by an onboard pipette head. Measurements are taken kinetically for an additional 180 seconds.
On the % scale 0 is the no-effect control and ±100 the full control effect; potency means the concentration at half of the fitted maximal effect.

D(1A) dopamine receptor (Homo sapiens), sequence (P21728 whole entry, looked up): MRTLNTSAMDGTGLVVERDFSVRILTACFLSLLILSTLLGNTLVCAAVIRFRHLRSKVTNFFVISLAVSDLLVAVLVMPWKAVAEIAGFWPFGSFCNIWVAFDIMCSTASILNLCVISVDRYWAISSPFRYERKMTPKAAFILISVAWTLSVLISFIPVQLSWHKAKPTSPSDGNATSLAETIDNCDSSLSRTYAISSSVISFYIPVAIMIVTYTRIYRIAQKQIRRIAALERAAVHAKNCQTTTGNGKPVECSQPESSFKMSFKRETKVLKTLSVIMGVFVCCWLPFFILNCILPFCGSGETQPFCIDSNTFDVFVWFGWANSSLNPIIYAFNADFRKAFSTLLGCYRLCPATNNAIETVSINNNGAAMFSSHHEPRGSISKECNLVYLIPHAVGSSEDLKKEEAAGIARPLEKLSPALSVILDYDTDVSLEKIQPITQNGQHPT

Row | Structure (SMILES) | activity change, negative = inhibition | Potency
1 | CCN1CCCC1CNC(=O)c1cc(S(=O)(=O)CC)c(N)cc1OC (stereo not given) | -20.8% (inactive) | 
2 | COC(=O)Nc1nc2ccc(C(=O)c3cccs3)cc2[nH]1 | -6.38% (inactive) | 
3 | NC(=O)NO | 6.42% (inactive) | 
4 | CN(C)CCC=C1c2ccccc2C=Cc2ccccc21 |  | 1 µM (active)
5 | COc1ccc(C2CNC(=O)C2)cc1OC1CCCC1 (stereo not given) | 11.1% (inactive) | 
6 | CC(C)(Oc1ccc(C2CC2(Cl)Cl)cc1)C(=O)O (stereo not given) | -18.2% (inactive) | 
7 | N[C@@H](Cc1c[nH]c2ccc(O)cc12)C(=O)O | -23.6% (inactive) | 
8 | Cc1cn([C@H]2C[C@H](N=[N+]=[N-])[C@@H](CO)O2)c(=O)[nH]c1=O | 16.4% (inactive) | 
9 | Nc1c2c(nc3ccccc13)CCCC2 | -16.9% (inactive) | 
10 | CC[N+](CC)(CC)CCOc1cccc(OCC[N+](CC)(CC)CC)c1OCC[N+](CC)(CC)CC | -13% (inactive) | 
11 | CC(C)NCC(O)c1ccc(O)c(O)c1 (stereo not given) | 12.3% (inactive) | 
12 | NCCc1cnc[nH]1 | 13% (inactive) | 
13 | CN1CCC(=C2c3ccccc3CC(=O)c3sccc32)CC1 |  | 2 µM (active)
14 | CCC1(C)CC(=O)NC1=O (stereo not given) | -9.88% (inactive) | 
15 | C[C@H]1c2cccc(O)c2C(O)=C2C(=O)[C@]3(O)C(O)=C(C(N)=O)C(=O)[C@@H](N(C)C)[C@@H]3[C@@H](O)[C@@H]21 | 23% (inactive) | 
16 | CC(C)C(=O)Nc1ccc([N+](=O)[O-])c(C(F)(F)F)c1 | -23.4% (inactive) | 
17 | Cn1c(=O)c2[nH]cnc2n(C)c1=O | 8.05% (inactive) | 
18 | Clc1ccc(C(c2ccccc2Cl)C(Cl)Cl)cc1 (stereo not given) | 5.87% (inactive) | 
19 | COc1ccc(CCN(C)CCCC(C#N)(c2ccc(OC)c(OC)c2)C(C)C)cc1OC (stereo not given) | -26% (inactive) | 
20 | CCC1(c2ccccc2)C(=O)NCNC1=O | 3.96% (inactive) | 

Row | Structure (SMILES) | activity change, negative = inhibition | Potency
21 | O=c1c(-c2ccc(O)cc2)coc2cc(O)cc(O)c12 | -26.9% (inactive) | 
22 | CCCNCC(O)COc1ccccc1C(=O)CCc1ccccc1 (stereo not given) |  | 10 µM (active)
23 | COc1ccc2[nH]cc(CCNC(C)=O)c2c1 | -6.08% (inactive) | 
24 | O=C1N(c2ccccc2)c2ccccc2C1(Cc1ccncc1)Cc1ccncc1 | 9.16% (inactive) | 
25 | COc1ccccc1N1CCN(CC(O)COc2cccc3ccccc23)CC1 (stereo not given) | -15.1% (inactive) | 
26 | Cc1cc(C(C)(C)C)c(O)c(C)c1CC1=NCCN1 | 2.6% (inactive) | 
27 | Clc1ccc2nsnc2c1NC1=NCCN1 | -1.42% (inactive) | 
28 | NC(=O)OCC(COC(N)=O)c1ccccc1 | 8.49% (inactive) | 
29 | CC(COc1ccccc1)N(CCCl)Cc1ccccc1 (stereo not given) | 29.7% (inactive) | 
30 | CCc1cccc2c3c([nH]c12)C(CC)(CC(=O)O)OCC3 (stereo not given) | -2.25% (inactive) | 
31 | O=c1[nH]cc(F)c(=O)[nH]1 | 7.87% (inactive) | 
32 | Fc1ccc([C@@H]2CCNC[C@H]2COc2ccc3c(c2)OCO3)cc1 | -0.752% (inactive) | 
33 | Cc1cc(C(C)(C)C)cc(C)c1CC1=NCCN1 | -5.35% (inactive) | 
34 | C[C@](N)(Cc1ccc(O)c(O)c1)C(=O)O | -0.943% (inactive) | 
35 | COc1nc(C)nc(Cl)c1NC1=NCCN1 | 9.06% (inactive) | 
36 | CCOC(=O)c1ncn2c1CN(C)C(=O)c1cc(F)ccc1-2 | 9.72% (inactive) | 
37 | COc1ccccc1OCCNCC(O)COc1cccc2[nH]c3ccccc3c12 (stereo not given) |  | 8.91 µM (active)
38 | CC(C)NCC(O)COc1ccc(CCOCC2CC2)cc1 (stereo not given) | 6.34% (inactive) | 
39 | Nc1ccn([C@H]2CC[C@@H](CO)O2)c(=O)n1 | 1.97% (inactive) | 
40 | NS(=O)(=O)c1cc2c(cc1Cl)NCNS2(=O)=O | 15.3% (inactive) | 
